From PubChem
Sampled rows, rich in hits. Any-hit rate of the full collection: about 5.1%.
CRFR2-BP ag: agonists of CRF-BP/CRF-R2 complex, primary screen, cell-based, HEK293, calcium dye fluorescence, uHTS. 350,000 compounds, 0.46% hits. activation, % at 13.2 µM. AID 588473, 2011. CRF-binding protein / CRF receptor 2 complex (human). calcium dye fluorescence (FLIPR); percent of saturating CRF peptide response;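 active means activation of at least 50%, plus an integration ratio under a set limit after plate pattern correction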
ANO1 block: TMEM16A chloride channel inhibitors, primary screen, cell-based, HTS; AID 588511, 2011; HEK293 TMEM16A/YFP iodide influx fluorescence, ionomycin; Anoctamin-1 (Mus musculus), Q8BHY3; normalized B-score (activity score, 25-100; higher = stronger inhibition) at 10 µM; 310,000 compounds, 1.2% hits;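 active means ratio plate-corrected score three or more library SD toward inhibition, starting fluorescence score within five deviations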;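 further: score derived from kinetic fluorescence span divided by baseline fluorescence per well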
Target sequence (Q8BHY3 whole entry, looked up): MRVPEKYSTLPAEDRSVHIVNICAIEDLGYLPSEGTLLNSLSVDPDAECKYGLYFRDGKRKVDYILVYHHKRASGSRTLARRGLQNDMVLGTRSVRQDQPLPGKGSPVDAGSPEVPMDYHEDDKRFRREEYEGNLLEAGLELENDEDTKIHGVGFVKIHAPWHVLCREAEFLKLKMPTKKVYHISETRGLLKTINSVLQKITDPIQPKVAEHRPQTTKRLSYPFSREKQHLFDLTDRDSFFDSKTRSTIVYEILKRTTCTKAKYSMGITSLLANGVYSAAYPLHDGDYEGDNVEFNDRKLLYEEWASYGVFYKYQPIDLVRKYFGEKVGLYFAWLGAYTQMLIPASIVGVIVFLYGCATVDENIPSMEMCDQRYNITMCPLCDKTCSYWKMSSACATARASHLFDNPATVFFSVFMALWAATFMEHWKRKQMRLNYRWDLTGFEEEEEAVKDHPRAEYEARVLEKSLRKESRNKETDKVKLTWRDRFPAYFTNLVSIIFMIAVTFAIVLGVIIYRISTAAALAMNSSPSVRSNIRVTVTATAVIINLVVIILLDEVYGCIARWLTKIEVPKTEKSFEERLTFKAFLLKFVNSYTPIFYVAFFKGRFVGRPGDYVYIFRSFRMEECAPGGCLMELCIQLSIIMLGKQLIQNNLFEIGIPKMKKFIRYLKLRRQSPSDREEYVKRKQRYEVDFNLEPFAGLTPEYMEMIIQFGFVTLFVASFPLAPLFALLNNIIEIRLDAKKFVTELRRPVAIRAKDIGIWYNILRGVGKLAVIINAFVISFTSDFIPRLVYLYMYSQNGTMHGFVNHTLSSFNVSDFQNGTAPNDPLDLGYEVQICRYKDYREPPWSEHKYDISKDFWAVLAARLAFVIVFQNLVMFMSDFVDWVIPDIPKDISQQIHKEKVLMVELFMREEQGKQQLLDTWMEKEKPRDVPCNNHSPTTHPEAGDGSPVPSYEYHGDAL
CRFBP-R2 block: antagonists of CRF-BP/CRF-R2 complex, primary screen, cell-based, HEK293, calcium dye fluorescence, uHTS | CRF-induced calcium fluorescence | inhibition, % at 11.8 µM | AID 588475, 2011 | 350,000 compounds, 0.59% hits;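 active means inhibition of the ligand-induced calcium signal above about 50% at the single tested concentration, limit read from the data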
TMEM16A act: TMEM16A chloride channel activators or potentiators, primary screen, cell-based, HTS | Anoctamin-1 (Mus musculus), Q8BHY3 | HEK293 TMEM16A/YFP-H148Q/I152L, iodide quench fluorescence; stronger effect = lower value | B-score at 10 µM | 340,000 compounds, 0.3% hits | AID 623877, 2012;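 active means fluorescence-ratio B-score plate-corrected deviation score at least 3 library SD below zero, with starting fluorescence score within 5 deviations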;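 further: channel opened by trigger with iodide after compound preincubation; score built on the fluorescence ratio of max minus min over baseline; more negative score means more quench and so TMEM16A activation or potentiation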
MPTP inh: mitochondrial permeability transition pore inhibitors, primary screen, biochemical, isolated mouse mitochondria, absorbance | Ca2+ swelling absorbance, 30 min | inhibition, % at 10 µM | 360,000 compounds, 1.4% hits;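 active means inhibition of 50% or more, scaled per plate between neutral and stimulator controls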
NR3A LBD binder: binders of NR3A ligand-binding domain, primary screen, biophysical, differential scanning fluorimetry, uHTS; Glutamate receptor ionotropic, NMDA 3A (GRIN3A) ligand-binding domain; NR3A LBD differential scanning fluorimetry, Tm shift; 0% = protein alone, 100% = glycine-bound protein; Tm shift relative to glycine control, % at 25 µM; 340,000 compounds, 2.5% hits; AID 1259313, 2017;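 active means melting temperature shift of at least 10% of the positive control shift, at one fixed dose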
TMEM16A reconf: TMEM16A chloride channel inhibitors, confirmation, cell-based, re-confirmation. inhibition, % at 10 µM. HEK293 TMEM16A/YFP-H148Q, iodide quench fluorescence; ionomycin added to raise cell calcium. shares compounds with ANO1 block. 2,300 compounds, 39% hits;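 active means mean duplicate percent inhibition, scaled so buffer wells are 0 and the reference blocker 100, over three buffer SD above buffer mean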
HEK293 Ca mobil: calcium mobilization in TMEM16A/YFP HEK293 cells, confirmation, counter-screen for TMEM16A inhibitor project | calcium response (% of ionomycin), % at 10 µM | Fluo4 calcium mobilization | shares compounds with ANO1 block | 2,300 compounds, 2% hits;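 active means duplicate-averaged calcium signal over 20% of the ionomycin maximum, relative to buffer baseline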;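 further: each well's signal is peak minus trough fluorescence divided by its pre-addition baseline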
Parental YFP cnt: iodide YFP quench changes in parental YFP-HEK293, counter-screen for TMEM16A inhibitor project, cell-based | ionomycin | 2,300 tested, under 10 active | YFP ratio F(max-min)/F0 at 10 µM | AID 652233, 2013 | shares compounds with ANO1 block;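 active means yellow fluorescent protein signal ratio exceeding the buffer control mean by over 5 SD of those controls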;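 further: ratio is mean of duplicate wells from kinetic YFP trace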
ClC-1 rat inh: ClC-1 chloride channel inhibition, selectivity assay for TMEM16A inhibitor project, cell-based, voltage-dependent ClC-1 | ratio percent, % at 10 µM | AID 652236, 2013 | shares compounds with ANO1 block | 2,300 tested, under 10 active | CHO ClC-1-YFP, iodide influx fluorescence quench; iodide control reads 0, buffer control 100;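 active means duplicate-mean ratio percent above the mean of iodide-only control wells, which defines zero, plus 5 of their SD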;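 further: higher percent means stronger block of ClC-1 iodide influx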
MPTP counter: fluorescence retest of MPTP screen hits in isolated mitochondria, single concentration; shares compounds with MPTP inh; membrane potential, Rhodamine 123 fluorescence; inhibition, % at 10 µM; 5,000 compounds, 78% hits; in the data active means inhibition above about 22%
MPTP abs DR: mitochondrial permeability transition pore inhibitors, dose response, biochemical, absorbance, uHTS hits. shares compounds with MPTP inh. isolated mitochondria swelling. IC50, µM. 780 compounds, 58% hits; in the data active means IC50 below about 20 µM
MPTP counter DR: fluorescent counter-screen in isolated mitochondria, dose response, counter-screen for MPTP inhibitor project, biochemical, fluorescence, uHTS hits | IC50, µM | 780 compounds, 49% hits | isolated mitochondria counterscreen, fluorescence read-out | shares compounds with MPTP inh; in the data active means IC50 below about 80 µM
Each line names hits and unclear results; the compound was inactive in the other large screens (follow-up assays come after a bar, where shown).

COc1ccc(CNC(=O)CCSc2nc(-c3ccc4c(c3)OCO4)cc(C(F)(F)F)n2)cc1	none | TMEM16A reconf inactive | HEK293 Ca mobil inactive | Parental YFP cnt inactive | ClC-1 rat inh inactive
CC1CCN(c2ccc(S(=O)(=O)N3CCC(C)CC3)cc2N)CC1	ANO1 block 25, MPTP inh 69 | TMEM16A reconf 30% | HEK293 Ca mobil inactive | Parental YFP cnt inactive | ClC-1 rat inh inactive | MPTP counter 77
O=C(Nc1nc(-c2ccc(F)cc2)cs1)C1CCN(C(=O)c2ccc(F)cc2)CC1	ANO1 block 25, MPTP inh 64 | TMEM16A reconf 18% | HEK293 Ca mobil inactive | Parental YFP cnt inactive | ClC-1 rat inh inactive | MPTP counter 78
COc1ccc(C)cc1N(CC(=O)NCCSCc1cccc(Cl)c1)S(C)(=O)=O	none
CCC(C)n1c(SCC(=O)Nc2ccccc2C(F)(F)F)nc2ccsc2c1=O (stereo unspecified)	none
Cc1sc2ncnc(N3CCN(S(=O)(=O)c4ccc(F)cc4)CC3)c2c1C	ANO1 block 100, MPTP inh 56 | TMEM16A reconf inactive | HEK293 Ca mobil inactive | Parental YFP cnt inactive | ClC-1 rat inh inactive | MPTP counter 66
C=CCN(C(=O)c1cccc(S(=O)(=O)N2CCN(C)CC2)c1)c1nc(-c2ccccc2)cs1	ANO1 block 100, MPTP inh 73 | TMEM16A reconf 20% | HEK293 Ca mobil inactive | Parental YFP cnt inactive | ClC-1 rat inh inactive | MPTP counter inactive | MPTP abs DR inactive | MPTP counter DR 76
CCSc1nnc(NC(=O)NC(CC)(C(F)(F)F)C(F)(F)F)s1	ANO1 block 100, MPTP inh 88 | TMEM16A reconf 16% | HEK293 Ca mobil inactive | Parental YFP cnt inactive | ClC-1 rat inh inactive | MPTP counter 102
CCCCCCOC(=O)c1ccc(N)cc1	none
COc1cccc(NC(=O)CN(C)C(=O)c2ccccc2-c2nc3ccccc3s2)c1	none
O=c1cc(-c2ccccc2)nc2c(-c3ccccc3)c(C(F)(F)F)[nH]n12	ANO1 block 100, CRFBP-R2 block 54, MPTP inh 64 | TMEM16A reconf 58% | HEK293 Ca mobil inactive | Parental YFP cnt inactive | ClC-1 rat inh inactive | MPTP counter 47
